We go through ten molecules from paper PMC5540273 (PLoS ONE, 2017).

Where two headings read alike, the source gives them in different places.

For assay [1], the system named is T1, GRK3.
T1 construct: gene ADRBK2
Particulars: concentration: 1 μM, replicates: in singlicate; n = 1.

Assay [2] has as its system GRK4. Particulars: concentration: 1 μM, replicates: in singlicate; n = 1.
The subject of assay [3] is GRK7. Particulars: concentration: 1 μM, replicates: in singlicate; n = 1.
The test system of assay [4] is GSK3A. Particulars: concentration: 1 μM, replicates: in singlicate; n = 1.
Assay [5] relates to GSK3B. Particulars: n = 1.
In assay [6] the test system is T2, HASPIN.
T2 construct: gene GSG2
Particulars: concentration: 1 μM, replicates: in singlicate; n = 1.

In assay [7] the test system is HCK. The note with it: concentration: 1 μM, replicates: in singlicate; n = 1.
Assay [8] concerns HIPK1. The note with it: concentration: 1 μM, replicates: in singlicate; n = 1.
In assay [9] the test system is HIPK2. The note with it: concentration: 1 μM, replicates: in singlicate; n = 1.
In assay [10] the test system is HIPK3. Particulars: concentration: 1 μM, replicates: in singlicate; n = 1.
Assay [11] concerns HIPK4. The note with it: concentration: 1 μM, replicates: in singlicate; n = 1.
Assay [12] relates to HPK1. Particulars: concentration: 1 μM, replicates: in singlicate; n = 1.
For assay [13], the system named is HUNK. Particulars: concentration: 1 μM, replicates: in singlicate; n = 1.
Assay [14] deals with ICK. Particulars: concentration: 1 μM, replicates: in singlicate; n = 1.
For assay [15], the system named is IGF1R. The note with it: concentration: 1 μM, replicates: in singlicate; n = 1.
Assay [16] has as its system T3, IKK-alpha.
T3 construct: gene CHUK
The note with it: concentration: 1 μM, replicates: in singlicate; n = 1.

Assay [17] concerns T4, IKK-beta.
T4 construct: gene IKBKB
Particulars: concentration: 1 μM, replicates: in singlicate; n = 1.

In assay [18] the test system is T5, IKK-epsilon.
T5 construct: gene IKBKE
Particulars: concentration: 1 μM, replicates: in singlicate; n = 1.

Assay [19] concerns INSRR. Particulars: concentration: 1 μM, replicates: in singlicate; n = 1.
Assay [20] has as its system INSR. The note with it: concentration: 1 μM, replicates: in singlicate; n = 1.
The mark [21] stands for this setting: concentration: 1 μM, replicates: in singlicate.
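Note: KINOMEscan kinase panel screen.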

For `O=C(Nc1n[nH]c2nc(-c3ccco3)c(Br)cc12)C1CCN(Cc2ccccc2)C1.O=C(O)[C@H](O)[C@@H](O)C(=O)O` (centres unmarked) [SB-742034], the “%Inh” value came to 0% in [1]; 11% in [2]; 42% in assay [3]; 97.8% in assay [4]; 72% in [5] (1 µM); 0% in assay [6]. The “%Inh” value was 7% in assay [7]; 30% in [8]; 32% in [9]; 25% in [10]; 1% in [11]; 0% in assay [12]. The “%Inh” value came out at 33% in assay [13]; 22% in assay [14]; 0% in assay [15]; 0% in assay [16]; 26% in [17]; 19% in [18]. In addition, the entries for the “%Inh” value in [19] and in [20] were 0% and 12%, respectively.
`Cc1cnc(N)c(/C=C/c2cncc(C(=O)NCCc3ccc(Cl)cc3Cl)c2)c1.Cl` [GSK190937]: the “%Inh” value in assay [1] is recorded as 6%; in [2], 0%; in [3], 0%; in assay [4], 5%; in [5] (setting [21]), 0%; in [6], 29%. For the same molecule, the “%Inh” value was found to be 0% in assay [7]; 0% in assay [8]; 0% in assay [9]; 26% in assay [10]; 17% in [11]; 45% in [12]. The “%Inh” value is recorded as 10% in assay [13]; 0% in [14]; 8% in [15]; 19% in assay [16]; 46% in assay [17]; 29% in [18]. Besides, the “%Inh” value is 0% in [19] and 31% in [20].
As to `CCc1ccc(-c2ccc3c(c2)-c2n[nH]cc2S(=O)(=O)N3C)cc1`, the “%Inh” value in assay [1] turned out to be 0%; in [2], 0%; in assay [3], 0%; in assay [4], 35%; in [5] (setting [21]) it was 0%; in [6] it was 4%. Further, the “%Inh” value worked out at 16% in assay [7]; 0% in assay [8]; 0% in [9]; 0% in assay [10]; 23% in assay [11]; 16% in [12]. Further, the “%Inh” value in assay [13] is recorded as 34%; in [14], 0%; in [15] it was 0%; in assay [16], 0%; in [17], 0%; in assay [18], 0%. The “%Inh” value in assay [19] and in assay [20] was 0% in each case.
Turning to `COc1cc2ncnc(Nc3cccc(Br)c3)c2cc1OC.Cl` [GI230329], the “%Inh” value came out at 26% in assay [1]; 0% in [2]; 0% in assay [3]; 0% in [4]; 0% in assay [5] (setting [21]); 20% in assay [6]. In addition, the “%Inh” value in assay [7] is recorded as 24%; in assay [8], 0%; in [9], 0%; in [10], 0%; in assay [11], 68%; in assay [12], 50%. Moreover, the “%Inh” value in assay [13] is listed as 6%; in [14] it was 3%; in [15], 0%; in assay [16], 0%; in assay [17] it was 0%; in assay [18], 18%. Moreover, the “%Inh” value in assay [19] and in [20] was 0% each time.
Turning to `Fc1ccc(-c2nc3n(c2-c2ccncc2)CCS3)cc1` [GI98581], the “%Inh” value in assay [1] is listed as 21%; in assay [2], 0%; in assay [3], 0%; in assay [4], 14%; in assay [5] (setting [21]) it was 19%; in assay [6] it was 13%. Moreover, the “%Inh” value in assay [7] was 0%; in assay [8] it was 0%; in assay [9], 0%; in [10] it was 0%; in [11], 0%; in assay [12], 44%. Moreover, the “%Inh” value worked out at 8% in assay [13]; 0% in assay [14]; 17% in [15]; 0% in assay [16]; 0% in [17]; 0% in [18]. Also, the figures for the “%Inh” value in assay [19] and in [20] were 6% and 0%, respectively.
`CC[C@@H]1CO[C@H](C(=O)Nc2ccccc2)CN1c1cc(-c2ccc3c(N)n[nH]c3c2)nc(NC)n1` [GSK2376236]: the “%Inh” value was 0% in assay [1]; 0% in assay [2]; 0% in assay [3]; 12% in assay [4]; 17% in [5] (setting [21]); 0% in [6]. Further, the “%Inh” value is 0% in [7]; 9% in [8]; 0% in assay [9]; 4% in assay [10]; 0% in assay [11]; 15% in [12]. Also, the “%Inh” value in assay [13] is given as 0%; in assay [14], 0%; in assay [15], 0%; in [16] it was 0%; in [17] it was 1%; in assay [18] it was 6%. Besides, the “%Inh” value in [19] was 0%; in assay [20], 10%.
For `CC(C)c1cc(-c2ccc3c(N)n[nH]c3c2)nc(N)n1` [GSK2250882], the “%Inh” value in [1] worked out at 0%; in assay [2], 10%; in assay [3], 0%; in [4], 0%; in assay [5] (setting [21]) it was 0%; in assay [6], 83%. Further, the “%Inh” value amounted to 0% in assay [7]; 15% in [8]; 0% in assay [9]; 9% in [10]; 30% in assay [11]; 45% in assay [12]. Besides, the “%Inh” value in assay [13] is recorded as 0%; in assay [14], 0%; in [15], 6%; in assay [16], 0%; in assay [17], 4%; in [18], 10%. For the same molecule, the figures for the “%Inh” value in [19] and in [20] were 0% and 4%, respectively.
In the case of `CC(=O)c1cccc(NC(=O)NC2CCN(c3ccnc(Nc4ccc(F)cc4)n3)C2)c1` (centres unmarked) [GSK1379710], the “%Inh” value is listed as 49% in [1]; 0% in assay [2]; 0% in assay [3]; 32% in assay [4]; 4% in assay [5] (setting [21]); 26% in assay [6]. In addition, the “%Inh” value in [7] worked out at 2%; in assay [8], 0%; in [9] it was 0%; in assay [10], 7%; in assay [11], 0%; in assay [12], 50%. In addition, the “%Inh” value in [13] is on record as 0%; in [14] it was 5%; in assay [15] it was 0%; in assay [16], 4%; in [17], 1%; in assay [18], 33%. The “%Inh” value in assay [19] stood at 0%; in assay [20], 12%.
For `COc1ccc2cc(-c3nc(-c4ccccc4C(C)C)[nH]c3-c3ccncc3)ccc2c1` [SB-660566], the “%Inh” value in assay [1] stood at 34%; in assay [2], 0%; in [3], 0%; in [4], 2%; in [5] (setting [21]), 17%; in assay [6], 0%. The “%Inh” value came out at 0% in assay [7]; 0% in assay [8]; 0% in [9]; 25% in assay [10]; 0% in assay [11]; 37% in assay [12]. The “%Inh” value in assay [13] is 0%; in [14], 22%; in assay [15], 9%; in [16], 19%; in assay [17], 26%; in assay [18], 14%. In addition, the “%Inh” value in assay [19] stood at 1%; in assay [20], 5%.
In the case of `Cc1c(Cn2c(C)c(C)n3c(=O)cc(N4CCOCC4)nc23)cccc1C(F)(F)F` [GSK2328680], the “%Inh” value is listed as 0% in assay [1]; 0% in assay [2]; 0% in assay [3]; 13% in assay [4]; 11% in assay [5] (setting [21]); 0% in [6]. For the same molecule, the “%Inh” value turned out to be 0% in assay [7]; 0% in assay [8]; 0% in assay [9]; 13% in assay [10]; 0% in assay [11]; 33% in assay [12]. Moreover, the “%Inh” value is given as 0% in [13]; 0% in [14]; 0% in assay [15]; 7% in [16]; 0% in assay [17]; 0% in assay [18]. The results for the “%Inh” value in assay [19] and in assay [20] were 52% and 0%, respectively.
